The list is not random: actives were taken first. Their share in the collection is about 1.7%.
Mtb hypoxia rep: Mtb hypoxia fluorescent reporter inhibition; M. tuberculosis hypoxia-regulated fluorescent reporter, fluorescence; fluorescence inhibition, % (test concentration not listed); 300,000 tested, 0.1% active; in the data active = fluorescence inhibition mostly above about 23%, no sharp cut-off; inactive = mostly below about 17%
CCHF vOTU inh-1: blocks the CCHF virus ovarian tumor domain protease; CCHFV vOTU protease, Pep-AMC fluorescence; inhibition, % at 11.5 µM; 370,000 tested, 0.55% active; AID 651958; note: 0% = vehicle wells with enzyme and 100% = no enzyme wells
Sa RN4220 lethal: S. aureus RN4220 growth inhibition. 330,000 tested, 0.33% active. inhibition, % (test concentration not listed). AID 1259311. OD600, 16 h; in the data active = inhibition above about 85%;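 note: plate controls were untreated cells for no effect and reference antibiotic for full effect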
Vc quorum ag: quorum light induction in luxS cqsA deficient V. cholerae | V. cholerae BH1578 lux reporter, luminescence, 6 h | activation, % at 18.7 µM | 350,000 tested, 0.16% active | AID 588436; in the data active = activation mostly above about 9.7%, no sharp cut-off; inconclusive = no clear call, values can overlap the other calls; inactive = mostly below about 3.7%
ugtP null kill: kills S. aureus RN4220 lacking UgtP | AID 1259309 | growth inhibition, % (no concentration beside the values) | S. aureus RN4220 ugtP deletion, OD600 growth, 16 h | 330,000 tested, 0.54% active; in the data active = growth inhibition above about 68%;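 note: plate controls were untreated wells for no effect and antibiotic for full effect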
PfHsp40 yeast: rescue of PfHsp40-mediated yeast toxicity; growth rescue, % at 12.5 µM; S. cerevisiae expressing PfHsp40, growth rescue, ATP luminescence; 340,000 tested, 0.68% active; in the data active = growth rescue above about 28%, passing the limit was not always enough; inconclusive = no clear call, values can overlap the other calls;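 note: yeast W303a lacking pdr1 and pdr3 grown in galactose medium; growth measured after three days at 30 °C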
CCHF vOTU inh-2: confirmation of CCHF virus vOTU protease inhibitors; 1,900 tested, 17% active; shares compounds with CCHF vOTU inh-1; inhibition, % at 11.5 µM; Recombinant CCHFV vOTU, Pep-AMC fluorescence; AID 686976
* marks the source's active call; other numbers are inactive results; i = inactive; ? = inconclusive; . = no result given. Cut-off read from the data, not from the text of the source, unless noted: active = inhibition above about 30%; inactive = the rest.

SMILES	Mtb hypoxia rep	CCHF vOTU inh-1	Sa RN4220 lethal	Vc quorum ag	ugtP null kill	PfHsp40 yeast	CCHF vOTU inh-2
Cc1ccc(S(=O)(=O)N(Cc2cc3cc4c(cc3[nH]c2=O)OCCO4)CC2CCCO2)cc1 (stereo not given)	-0.6	37.8*	6.4	-4.0	4.3	0.9	-27.3
Cc1ccc(S(=O)(=O)Nc2ccccc2C(=O)Nc2nc(-c3ccc(F)cc3)cs2)cc1	-3.6	30.2*	88.9*	-0.1	89.0*	?	-16.0
Cc1ccc2nsnc2c1S(=O)(=O)N(CCO)Cc1cc2cc3c(cc2[nH]c1=O)OCCO3	8.1	43.5*	4.3	i	7.7	-0.2	-5.4
Oc1ccc2ccccc2c1C=NC12CN3CCN(CN(C3)C1)C2	.	72.0*	8.2	i	4.5	0.8	73.1*
CC(C)C[C@H](NC(=O)c1[nH]cnc1C(=O)Nc1ccccc1)C(=O)OC(C)(C)C	.	29.5*	.	i	.	16.1	16.2
COc1ccc(N(C(=O)c2ccncc2)S(=O)(=O)c2cccs2)cc1	14.6	7.4	2.8	-0.3	5.5	0.4	.
O=C1c2ccccc2C(=O)c2c1ccc1c(=O)n(-c3ccccc3)[nH]c21	2.5	24.6	73.9	-1.0	57.9	0.9	.
Cc1cccc(CN(C)CCc2ccccn2)c1	-0.4	0.3	1.6	i	6.0	-0.1	.
CCOC(=O)C1CCN(C2=C(NS(=O)(=O)c3ccc(Br)cc3)C(=O)c3ccccc3C2=O)CC1	-2.3	44.8*	-8.1	0.2	-31.5	1.2	19.4
COc1ccc(CN2C(=O)C(C)SC2=NN=Cc2ccco2)cc1 (stereo not given)	3.8	.	3.5	.	15.1	.	.
O=Nc1c(O)n(Cc2cccc(C(F)(F)F)c2)c2ccccc12	-5.3	1.7	1.8	1.4	-22.9	0.0	.
CC1Cc2nc(SCC(=O)NCC3CCCO3)n(-c3ccccc3)c(=O)c2S1 (stereo not given)	.	7.7	.	-0.2	.	.	.
OCCN1CCN(CCCN2c3ccccc3Sc3ccc(C(F)(F)F)cc32)CC1	15.6	16.6	-1.4	5.6	-6.4	1.1	.
CCCc1c(-c2cccc(F)c2)ncn1Cc1ccccc1OC	.	36.8*	.	.	.	.	7.5
CC(=O)Nc1ccc(S(=O)(=O)Nc2ccccc2C(=O)N2CCCC2)cc1	14.0	29.7*	2.6	-10.0	8.3	0.3	-6.3
O=C1CC(N2CCN(c3ccccn3)CC2)C(=O)N1CC(c1ccccc1)c1ccccc1 (stereo not given)	1.9	37.9*	4.2	-3.7	8.5	-0.1	-8.9
C=CCC[C@@H](CCCCC)OC(=O)/C=C/[C@H](O)[C@@H](O)C[C@H](O)CC=C	.	34.3*	.	.	.	.	18.1
CCc1nc(NCc2ccccc2)c(C#N)c2c1CCCC2	5.6	-1.8	-6.9	i	23.1	0.2	.
O=C(NN=Cc1ccncc1)c1nn(Cc2ccccc2)c(=O)c2ccccc12	-6.3	.	-1.6	.	-4.2	.	.
Cc1ccc(OCC(=NO)C(C)(C)C)c([N+](=O)[O-])c1	8.6	.	7.4	.	5.9	.	.
COc1ccc2c(OC)cc(=O)n(C)c2c1	3.5	24.0	3.3	-0.3	2.3	-0.2	.
CCCCCCCCN1CCS(=O)(=O)N(Cc2ccc(C)cc2)C(C(=O)OC)C1 (stereo not given)	.	29.8*	.	.	.	.	18.2
CCN(CC(=O)c1c(N)n(C)c(=O)n(C)c1=O)c1cccc2ccccc12	5.6	82.3*	4.3	-0.4	-6.6	-1.2	-7.8
CCOc1ccccc1CNS(=O)(=O)c1ccc2[nH]c(=O)sc2c1	.	7.3	4.1	-1.6	45.9	-1.4	.
O=C(O)CN1C(=O)/C(=C\c2cccc(OCc3ccc(F)cc3)c2)SC1=S	5.4	35.6*	2.9	-0.6	1.3	2.5	27.6
SMILES	Mtb hypoxia rep	CCHF vOTU inh-1	Sa RN4220 lethal	Vc quorum ag	ugtP null kill	PfHsp40 yeast	CCHF vOTU inh-2
COCCn1c(SCC(=O)NCC2CCCO2)nc2c(c1=O)SC(C)C2 (stereo not given)	6.7	31.8*	-8.2	i	-6.0	0.5	-10.2
CN1CCN(CC(=O)n2c3c(c4ccccc42)CCCC3)CC1	6.6	45.3*	4.5	-1.7	9.6	-0.2	-0.8
CCCc1nc2c([nH]1)c(=O)n(C)c(=O)n2C	-7.0	32.3*	2.7	i	8.8	1.5	-29.1
CNCCCOc1ccc(C)cc1Br	5.9	29.7*	1.4	3.1	-6.3	-0.7	-14.3
Cc1ccc(C)c(NS(=O)(=O)c2ccc3c(c2)NC(=O)CCS3)c1	14.9	-0.4	64.9	-0.5	27.9	-1.4	.
CCc1ccc(OCC(=O)NNC(=O)CSc2nnc(-c3ccc(C)cc3)n2C)cc1	1.3	8.2	7.0	-0.3	1.7	1.1	.
